In PubChem BioAssay AID493201 (National Center for Advancing Translational Sciences (NCATS), 2011) one finds Potency data, which are given here for 40 compounds.

The structures appear in SMILES notation. Results filed as inconclusive are left out. Entries that show only a call come without a potency. Calls of active or inactive are those of the source. Calls follow the shape of the dose curve; as a rule, active = well fitted activation curve with a large enough effect; inconclusive = small, poorly fitted or top-dose-only effect; inactive = no such curve, though single readings can be large or run the other way.
Potency is read from the fitted curve at half-maximal effect.

A short description of the assay: qHTS Assay for Identifying a Potential Treatment of Ataxia-Telangiectasia: Secondary assay (no NCS) hit validation.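 Also: phosphorylated KAP1 signal as a proxy for ATM-like kinase activity.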 As to conditions: A-T patient fibroblasts, AlphaLISA, no DNA damage added, 90 min; series mostly up to 76.9 µM. The text has this: NIH Chemical Genomics Center [NCGC]
NIH Molecular Libraries Probe Centers Network [MLPCN]
Assay Submitter (PI): Wei Zheng and Yosef Shiloh
Ataxia-telangiectasia (A-T) is a devastating and progressive disease for which, there is no cure. Although A-T is a multisystem disease, it is stereotyped characterized by its neurological symptoms such as truncal ataxia, due to cerebellar cortical degeneration of the Purkinje and granule cells. Other symptoms of A-T are telangiectasias (dilated blood vessels), primary immunodeficiency, marked sensitivity to ionizing radiation (IR), chromosomal instability and predisposition to cancer.
The underlying genetic cause of A-T is null mutations in the ATM (A-T mutated) gene. ATM is a nuclear serine/threonine kinase that functions as a master regulator of the cellular responses to double strand breaks (DSBs) in the DNA. Upon activation by DSBs, ATM phosphorylates a plethora of downstream targets, including KAP-1 on […]. KAP-1 phosphorylation occurs shortly in response to DSBs and mediates global chromatin relaxation, which facilitates DSB repair. To screen for small molecules that will compensate for the loss of ATM in cells derived from A-T patients, we monitored KAP-1 phosphorylation as a readout for ATM-like activity using an AlphaLISA assay. This secondary assay omits NCS, which creates double-stranded DNA breaks.
Step,Parameter,Value,Description
1. Cell Plating, 3 ul, 500 cells/well in OPTI-MEM, 1% FBS, 1% Pen/Strep
3. Library compounds, 23 nl, 76.7 - 0.61uM dilution series final concentration
4. Incubation, 60 min, 37C, 5% CO2, 95% humidity
6. Incubation, 30 min, 37C, 5% CO2, 95% humidity
7. Reagent, 1 ul, Premixed detection reagents and lysis buffer
8. Reagent, 1 ul, 0.6% Antifoam A
9. Incubation, 6 hr, 25C, 95% humidity
10. Readout, EnVision, EnVision plate reader. AlphaScreen 1536-well protocol
Cells were plated using medium-binding white solid-bottom tissue culture treated Kalypsys plates. Multidrop dispense of 3 uL of F2112 (hTERT immortalized A-T patient fibroblast cells). Detection reagent and lysis buffer was 3.75nM Rab-a-pKAP1 antibody bound to 75 ng/ul AlphaScreen SA donor bead, 3.75 nM Biot-M-a-KAP1 antibody bound to AlphaLISA protein A acceptor bead, 0.5x protease inhibitor cocktail and 0.25x PerkinElmer lysis buffer. EnVision protocol for 1536-well AlphaScreen read (30ms excitation, 100ms read), about 10 min/plate.
On the technique in general: qHTS replaces the single test concentration by a dilution series.
Turning to `c1ccc(CSc2nnc(-c3ccco3)n2Cc2ccco2)cc1`, the Potency result is “inactive”.

`COCCCNC(=O)c1c[nH]c2ccc(S(=O)(=O)N(C)c3ccccc3C)cc2c1=O`: the Potency entry was “inactive”.

For `CCC(C)Nc1nc(N)c([N+](=O)[O-])c(NCCO)n1` (stereo not given), the Potency result is “inactive”.

For `N#C/C(=C/c1ccc(F)cc1)C(N)=S`, the Potency entry was “inactive”.

On to `CC(C)(C)C1CCC2(CC1)SCC(=O)N2c1ccccc1` (stereo not given), for which the Potency result was “inactive”.

Regarding `CCOC(=O)N1CCN(c2nc(N(c3ccccc3)c3ccccc3)nc(-n3ccnc3)n2)CC1`, the Potency result was “inactive”.

Consider `COc1ccc(CNC(=O)CN2C(=O)CSc3ccc(S(=O)(=O)N4CCOCC4)cc32)c(OC)c1`, for which the Potency entry was “inactive”.

Turning to `C=CCOC(=O)C1=C[C@H](c2coc3ccccc3c2=O)C[C@H](OCc2ccc(CO)cc2)O1`, the Potency entry was “inactive”.

Turning to `O=c1c(-c2ccc(Cl)cc2)c[nH]n1-c1ccccc1`, the Potency entry was “inactive”.

With `Cc1cc2nc3ccc(=[N+](C)C)cc-3sc2cc1N`, the Potency entry was “inactive”.

Regarding `O=C(N/N=C/c1cccc2ccccc12)c1cccnc1`, the Potency result was “inactive”.

Take `CNC(=O)c1ccc(-c2sc3nc(N4CCOCC4)c4c(c3c2N)CC(C)(C)OC4)o1`: the Potency was 29.2 µM (active).

As to `Cc1ccc(C)c(-n2c(SCC(=O)NC(C(=O)O)C(C)C)nnc2-c2cccc(Cl)c2)c1` (stereo not given), the Potency was 46.3 µM (active).

On to `C/C=C\C=C/C(=O)Nc1cccc(C2=NOC3(C2)C[C@@H](C(N)=O)N(C(=O)COc2ccc(Cl)cc2)C3)c1` (stereo not given in full), for which the Potency entry is “inactive”.

On to `COc1ccc(Nc2cc3n(c(=O)n2)CCc2cc(OC)c(OC)cc2-3)cc1`, for which the Potency entry was “inactive”.

As for `CC(=O)Nc1ccc(NC2=CC(=O)c3ccccc3C2=O)cc1`, the Potency result was “inactive”.

`O=C1CN(C(=O)NCC(=O)N[C@H](C(=O)O)c2ccccc2)c2ccccc2N1`: the Potency result was “inactive”.

`O=C(NC12CC3CC(CC(C3)C1)C2)c1cccc(OC(F)F)c1`: the Potency entry is “inactive”.

Consider `CNC(=O)/C=C/c1cc(C(=O)c2ccc(Cl)cc2Cl)cn1C`, for which the Potency result was “inactive”.

`COc1cccc(CNCc2ccc(OC)c3ccccc23)c1OC`: the Potency entry was “inactive”.

Turning to `CCOC(=O)Cn1c(-c2ccccc2)cc(SC)c(C#N)c1=O`, the Potency entry is “inactive”.

On to `CNC(=S)N(CCO)Cc1cc2cc3c(cc2[nH]c1=O)OCCO3`, for which the Potency result is “inactive”.

For the compound `c1ccc2c(c1)nc(Nc1ccc(N3CCCCC3)cc1)c1nncn12`, the Potency entry is “inactive”.

For `Cc1ccc(C(=O)Nc2sc3c(c2C(=O)O)CCCCC3)o1`, the Potency was 0.232 µM (active).

Turning to `COc1ccc(-c2cc(C(F)(F)F)c(C#N)c(SCC(=O)O)n2)cc1OC`, the Potency result is “inactive”.

Take `COc1ccc(NS(=O)(=O)c2ccc(N3CC(O)=C(c4ccccc4)C3=N)cc2)cc1`: the Potency result is “inactive”.

For `O=C(O)CCC(=O)NN1C(=O)c2ccccc2NC1c1ccco1` (stereo not given), the Potency entry is “inactive”.

`Cc1ccc(C)c(-c2csc(Nc3ncccn3)n2)c1`: the Potency entry was “inactive”.

On to `CC(=O)c1ccc([N+](=O)[O-])c(CS(=O)(=O)c2ccc(Cl)cc2)c1`, for which the Potency entry was “inactive”.

Take `CCC(=O)NC1=C(Cl)C(=O)C(NC(=O)CC)=C(Cl)C1=O`: the Potency entry was “inactive”.

Consider `Cc1ccc(-c2noc(CCC(=O)NC3CCN(Cc4ccccc4)CC3)n2)cc1`, for which the Potency result was “inactive”.

Take `COc1ccccc1N1CCN(C(=O)c2cc(=O)c3c(C)cc(C)cc3o2)CC1`: the Potency result was “inactive”.

Turning to `CSc1nc(SCC(=O)O)c2c3c(sc2n1)COC(C)(C)C3`, the Potency entry was “inactive”.

For `CN(CCc1ccccn1)C(=O)c1cc(COc2ccc(F)cc2F)on1`, the Potency result was “inactive”.

With `COc1ccc2c(c1)c(N=NC(N)=S)c(O)n2CC(=O)c1ccccc1`, the Potency result was “inactive”.

In the case of `O=C(O)c1ccc(/C=C/c2nc3ccccc3c(=O)[nH]2)cc1`, the Potency result is “inactive”.

As for `N#Cc1c(-c2ccccc2)cc(-c2ccccc2)[nH]c1=O`, the Potency result was “inactive”.

On to `Cc1nnc(SCC(=O)NC(=O)Nc2ccc3c(c2)OCCO3)n1N`, for which the Potency entry is “inactive”.

Take `O=C(C[n+]1cccc2ccccc21)c1ccc(NC(=O)c2ccccc2)cc1`: the Potency entry was “inactive”.

Consider `O=C(OCCc1cc2ccccc2c(=O)o1)c1cccc(Br)c1`, for which the Potency entry is “inactive”.
